Drawing on PubChem BioAssay (NCI), this text covers growth for eight compounds.

Molecules are shown by their SMILES. The panel holds about 83,000 compounds, 20% with a hit somewhere; the sample as a whole holds those more often.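 Percent growth is the endpoint: 0 to 100 indicates growth inhibition (40 means 60% inhibition), 0 means no net growth, and negative values indicate cell death.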 Values without a mark were called inactive. The source made the active and inactive calls. Rule for the calls: active = growth percent below 10; inactive = the rest.

Among the test systems are K-562 leukemia; MALME-3M melanoma; MDA-MB-231 breast; RXF 393 renal; SF-268 CNS; SF-295 CNS; SF-539 CNS; UACC-257 melanoma; M14 melanoma; HCT-15 colon; HT29 colon; SNB-75 CNS; SNB-19 CNS; U251 CNS; PC-3 prostate; UACC-62 melanoma; SK-MEL-28 melanoma; SK-MEL-2 melanoma; SK-MEL-5 melanoma; LOX IMVI melanoma.
Common to all, as to assay: NCI-60 one-dose screen, 48 h (100 = growth as untreated, 0 = no growth, -100 = all killed)
Details in all cases: 10 µM unless noted

As for `CCOC(=O)c1sc(NCC(=O)Nc2cccc([N+](=O)[O-])c2)c(C(=O)OCC)c1C`, the growth is 5.97% (active) with K-562 leukemia; -63.7% (active) in the assay on MALME-3M melanoma; -24.5% (active) with MDA-MB-231 breast; -74% (active) in the assay with RXF 393 renal; -25% (active) with SF-268 CNS; -77.5% (active) in the assay with SF-295 CNS. In addition, the growth in the assay with SF-539 CNS was -35.1% (active); in the assay with UACC-257 melanoma, -6.79% (active); in the assay with M14 melanoma it was -73% (active); with HCT-15 colon, 2.01% (active); with HT29 colon, -42.7% (active); in the assay on SNB-75 CNS, -37.6% (active). Besides, the growth was -6.96% (active) in the assay on SNB-19 CNS; -7.36% (active) with U251 CNS; -9.82% (active) in the assay with PC-3 prostate; -72.4% (active) with UACC-62 melanoma; -30.9% (active) with SK-MEL-28 melanoma; -24% (active) in the assay with SK-MEL-2 melanoma.

As to `COc1ccccc1C(=O)CSc1nc(Nc2ccc(S(N)(=O)=O)cc2)c2ccccc2n1`, the growth was 85.7% with K-562 leukemia; 90.2% in the assay with MALME-3M melanoma; 77.3% in the assay on MDA-MB-231 breast; 97.1% in the assay with RXF 393 renal; 89.9% in the assay on SF-268 CNS; 97.6% in the assay with SF-295 CNS. For the same compound, the growth in the assay on SF-539 CNS was 81.2%; in the assay with UACC-257 melanoma, 111%; with M14 melanoma it was 94.1%; in the assay on HCT-15 colon it was 92.4%; in the assay with HT29 colon, 102%; in the assay with SNB-75 CNS, 106%. In addition, the growth in the assay on SNB-19 CNS is 85.7%; in the assay with U251 CNS it was 93%; in the assay on PC-3 prostate it was 92.6%; in the assay with SK-MEL-5 melanoma it was 91.7%; in the assay on LOX IMVI melanoma it was 16.1%; in the assay on SK-MEL-28 melanoma, 96.8%. For the same compound, the growth in the assay on SK-MEL-2 melanoma is 98.1%.

Turning to `CN(C)CCCNc1c2ccc(Cl)cc2nc2c1oc1ccc(Cl)cc12`, the growth with K-562 leukemia was -6.56% (active); in the assay with MALME-3M melanoma, 49.4%; with MDA-MB-231 breast it was -60.9% (active); with RXF 393 renal it was -80.8% (active); with SF-268 CNS, 43.8%; in the assay with SF-295 CNS it was -66.9% (active). Besides, the growth was -85.8% (active) in the assay with SF-539 CNS; 94.5% in the assay on UACC-257 melanoma; -75.6% (active) in the assay with M14 melanoma; -42.4% (active) with HCT-15 colon; 45.2% in the assay with SNB-75 CNS; 38.2% with SNB-19 CNS. Further, the growth with U251 CNS was -50.9% (active); in the assay on PC-3 prostate it was -24.1% (active); with SK-MEL-5 melanoma it was 77.1%; in the assay on UACC-62 melanoma it was 12.6%; with LOX IMVI melanoma, -93.7% (active); in the assay with SK-MEL-28 melanoma it was 72.5%. In addition, the growth in the assay with SK-MEL-2 melanoma is 127%.

`COc1cccc(NC2=CC(=O)C(C)=C(C)C2=O)c1`: the growth in the assay on K-562 leukemia was 12.5%; with MALME-3M melanoma, 101%; in the assay on MDA-MB-231 breast it was 41.4%; in the assay with RXF 393 renal, 55.8%; in the assay on SF-268 CNS it was 74.5%; in the assay with SF-295 CNS it was 105%. Besides, the growth in the assay with SF-539 CNS is 21.7%; in the assay on UACC-257 melanoma, 54.7%; in the assay with M14 melanoma it was 97%; in the assay with HCT-15 colon, 91.9%; in the assay on HT29 colon, 98.3%; in the assay with SNB-75 CNS, 99.8%. In addition, the growth in the assay on SNB-19 CNS was 97.7%; in the assay with U251 CNS it was 95.1%; in the assay on PC-3 prostate, 36.3%; in the assay on UACC-62 melanoma, 91.8%; in the assay with SK-MEL-28 melanoma it was 96.5%.

Consider `N#Cc1ccc(/C=N/NC(=O)c2[nH]c3ccc(Br)cc3c2-c2ccccc2)s1`, for which the growth is 8.83% (active) in the assay on K-562 leukemia; 50.1% in the assay with MALME-3M melanoma; 22.1% with MDA-MB-231 breast; 56% in the assay on RXF 393 renal; 30% with SF-268 CNS; 11.7% in the assay on SF-295 CNS. The growth in the assay on SF-539 CNS is 2.47% (active); with UACC-257 melanoma, 40.9%; in the assay with M14 melanoma, 9% (active); with HCT-15 colon, 8.95% (active); with HT29 colon it was 5.64% (active); in the assay with SNB-75 CNS, 49.7%. The growth is 29.4% in the assay with SNB-19 CNS; 16.5% in the assay on U251 CNS; 25% in the assay with PC-3 prostate; -40.9% (active) with SK-MEL-5 melanoma; 58.4% in the assay on SK-MEL-28 melanoma.

For the compound `COc1ccc(CNS(=O)(=O)/N=C2\NC(=O)NC2=C(Cl)Cl)cc1`, the growth in the assay with K-562 leukemia was 13%; in the assay with MALME-3M melanoma it was 76%; in the assay on MDA-MB-231 breast, 22.1%; in the assay on RXF 393 renal, 39.6%; in the assay with SF-268 CNS, 59.6%; with SF-295 CNS, -22.9% (active). Further, the growth is -6.36% (active) in the assay on SF-539 CNS; 54.4% in the assay on UACC-257 melanoma; 25.2% in the assay with M14 melanoma; 56.1% in the assay on HCT-15 colon; 8.17% (active) in the assay with HT29 colon; -23.1% (active) with SNB-75 CNS. In addition, the growth with SNB-19 CNS is 30%; in the assay on U251 CNS it was 14.8%; with PC-3 prostate, 28%; in the assay on UACC-62 melanoma, 27.4%; in the assay on SK-MEL-28 melanoma it was 48.7%; in the assay on SK-MEL-2 melanoma, 29.1%.

As for `CN1C(=S)N(C)C2C1NN=C1SC(c3ccccc3)=CC(=O)N12` (centres undefined), the growth in the assay with K-562 leukemia is 57.4%; in the assay with MALME-3M melanoma it was 97.7%; in the assay on MDA-MB-231 breast, 83.3%; with RXF 393 renal it was 97.8%; in the assay on SF-268 CNS, 108%; with SF-295 CNS, 98%. Moreover, the growth is 90.8% in the assay with SF-539 CNS; 99% in the assay with UACC-257 melanoma; 101% in the assay on M14 melanoma; 89.5% in the assay on HCT-15 colon; 115% with SNB-75 CNS; 98.9% in the assay on SNB-19 CNS. Also, the growth is 95.1% in the assay on U251 CNS; 87.5% in the assay with PC-3 prostate; 64.3% in the assay with SK-MEL-5 melanoma; 78.3% in the assay with UACC-62 melanoma; 92.2% with LOX IMVI melanoma; 102% in the assay on SK-MEL-28 melanoma.

Consider `COc1ccc(-n2c(SCC(=O)Nc3ccc(-c4nc5ccccc5[nH]4)cc3)nc3ccccc3c2=O)cc1`, for which the growth with K-562 leukemia is 5.98% (active); in the assay with MALME-3M melanoma, -57.3% (active); in the assay on MDA-MB-231 breast, 29%; in the assay on RXF 393 renal, -39.1% (active); in the assay on SF-268 CNS it was 42.6%; in the assay on SF-295 CNS, 16.2%. Moreover, the growth is -77.3% (active) with SF-539 CNS; 45.3% with UACC-257 melanoma; -26.7% (active) with M14 melanoma; -11% (active) in the assay on HCT-15 colon; -5.71% (active) in the assay with HT29 colon; 62.8% in the assay on SNB-75 CNS. Also, the growth is 20.9% in the assay on SNB-19 CNS; -83.4% (active) with U251 CNS; 6.41% (active) in the assay with PC-3 prostate; -7.57% (active) in the assay on SK-MEL-5 melanoma; -64% (active) in the assay on SK-MEL-28 melanoma; 97.7% in the assay on SK-MEL-2 melanoma.
